From ChEMBL document CHEMBL1961873, “Compounds: GSK PKIS; Assays: Nanosyn kinase panel” (2012) come the findings set out here.

Assay [1] addresses T1, Serine/threonine-protein kinase Nek9 (Homo sapiens) (UniProt Q8TD19).
T1 sequence (whole entry): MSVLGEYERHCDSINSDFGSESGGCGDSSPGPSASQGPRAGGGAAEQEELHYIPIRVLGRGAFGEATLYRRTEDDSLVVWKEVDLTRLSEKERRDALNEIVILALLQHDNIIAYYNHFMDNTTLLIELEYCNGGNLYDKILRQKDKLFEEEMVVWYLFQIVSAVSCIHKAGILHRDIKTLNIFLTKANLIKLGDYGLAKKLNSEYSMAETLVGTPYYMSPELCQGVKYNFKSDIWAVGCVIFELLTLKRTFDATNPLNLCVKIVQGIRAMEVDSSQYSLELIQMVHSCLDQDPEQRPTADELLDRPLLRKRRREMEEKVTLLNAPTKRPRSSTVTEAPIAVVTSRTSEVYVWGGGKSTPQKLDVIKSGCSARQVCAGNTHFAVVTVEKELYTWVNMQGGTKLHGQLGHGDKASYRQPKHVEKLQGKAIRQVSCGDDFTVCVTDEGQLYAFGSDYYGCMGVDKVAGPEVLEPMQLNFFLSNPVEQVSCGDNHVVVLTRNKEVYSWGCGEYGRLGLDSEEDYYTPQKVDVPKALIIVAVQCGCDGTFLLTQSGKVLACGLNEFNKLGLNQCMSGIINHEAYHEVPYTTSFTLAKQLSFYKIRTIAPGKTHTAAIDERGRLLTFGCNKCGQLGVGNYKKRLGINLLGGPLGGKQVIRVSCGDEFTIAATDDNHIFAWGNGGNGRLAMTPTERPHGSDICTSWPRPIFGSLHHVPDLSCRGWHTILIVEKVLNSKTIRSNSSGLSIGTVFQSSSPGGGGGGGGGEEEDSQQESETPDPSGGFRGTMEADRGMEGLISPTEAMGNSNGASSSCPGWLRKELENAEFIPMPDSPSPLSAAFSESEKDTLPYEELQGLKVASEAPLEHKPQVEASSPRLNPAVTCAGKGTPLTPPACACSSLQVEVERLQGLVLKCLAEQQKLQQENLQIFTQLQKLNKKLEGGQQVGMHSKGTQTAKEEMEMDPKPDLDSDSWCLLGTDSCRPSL
To be noted: at 1 µM.

Assay [2] addresses Serine/threonine-protein kinase PLK1 (Homo sapiens) (UniProt P53350). To be noted: at 0.1 µM.
For assay [3] the target is unchanged. Conditions: at 1 µM.
Assay [4] deals with T2, Dual specificity protein kinase TTK (Homo sapiens) (UniProt P33981).
T2 sequence (whole entry): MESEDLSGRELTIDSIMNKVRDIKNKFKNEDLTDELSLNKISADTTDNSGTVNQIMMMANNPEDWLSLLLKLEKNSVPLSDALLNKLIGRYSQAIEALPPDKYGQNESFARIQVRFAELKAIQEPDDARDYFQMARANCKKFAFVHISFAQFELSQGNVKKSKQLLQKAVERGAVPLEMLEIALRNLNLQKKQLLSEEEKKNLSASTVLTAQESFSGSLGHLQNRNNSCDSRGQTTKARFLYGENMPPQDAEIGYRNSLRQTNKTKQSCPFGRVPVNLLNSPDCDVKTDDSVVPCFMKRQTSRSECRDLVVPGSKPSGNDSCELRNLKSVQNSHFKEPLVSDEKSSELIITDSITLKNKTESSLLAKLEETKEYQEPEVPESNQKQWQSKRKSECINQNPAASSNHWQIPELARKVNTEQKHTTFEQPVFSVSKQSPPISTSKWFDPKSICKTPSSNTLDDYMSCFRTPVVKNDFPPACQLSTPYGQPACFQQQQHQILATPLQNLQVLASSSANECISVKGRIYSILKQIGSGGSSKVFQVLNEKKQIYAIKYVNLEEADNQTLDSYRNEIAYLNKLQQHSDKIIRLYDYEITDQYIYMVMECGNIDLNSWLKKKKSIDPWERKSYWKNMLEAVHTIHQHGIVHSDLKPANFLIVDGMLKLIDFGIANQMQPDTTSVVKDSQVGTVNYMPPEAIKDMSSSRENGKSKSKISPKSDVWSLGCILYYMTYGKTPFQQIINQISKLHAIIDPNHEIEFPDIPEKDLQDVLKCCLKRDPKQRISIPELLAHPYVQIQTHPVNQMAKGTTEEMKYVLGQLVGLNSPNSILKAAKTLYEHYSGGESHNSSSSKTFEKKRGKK
Conditions: at 0.1 µM.

The test system of assay [5] is T3, Receptor-type tyrosine-protein kinase FLT3 (Homo sapiens), P36888 [D835Y].
T3 sequence (whole entry): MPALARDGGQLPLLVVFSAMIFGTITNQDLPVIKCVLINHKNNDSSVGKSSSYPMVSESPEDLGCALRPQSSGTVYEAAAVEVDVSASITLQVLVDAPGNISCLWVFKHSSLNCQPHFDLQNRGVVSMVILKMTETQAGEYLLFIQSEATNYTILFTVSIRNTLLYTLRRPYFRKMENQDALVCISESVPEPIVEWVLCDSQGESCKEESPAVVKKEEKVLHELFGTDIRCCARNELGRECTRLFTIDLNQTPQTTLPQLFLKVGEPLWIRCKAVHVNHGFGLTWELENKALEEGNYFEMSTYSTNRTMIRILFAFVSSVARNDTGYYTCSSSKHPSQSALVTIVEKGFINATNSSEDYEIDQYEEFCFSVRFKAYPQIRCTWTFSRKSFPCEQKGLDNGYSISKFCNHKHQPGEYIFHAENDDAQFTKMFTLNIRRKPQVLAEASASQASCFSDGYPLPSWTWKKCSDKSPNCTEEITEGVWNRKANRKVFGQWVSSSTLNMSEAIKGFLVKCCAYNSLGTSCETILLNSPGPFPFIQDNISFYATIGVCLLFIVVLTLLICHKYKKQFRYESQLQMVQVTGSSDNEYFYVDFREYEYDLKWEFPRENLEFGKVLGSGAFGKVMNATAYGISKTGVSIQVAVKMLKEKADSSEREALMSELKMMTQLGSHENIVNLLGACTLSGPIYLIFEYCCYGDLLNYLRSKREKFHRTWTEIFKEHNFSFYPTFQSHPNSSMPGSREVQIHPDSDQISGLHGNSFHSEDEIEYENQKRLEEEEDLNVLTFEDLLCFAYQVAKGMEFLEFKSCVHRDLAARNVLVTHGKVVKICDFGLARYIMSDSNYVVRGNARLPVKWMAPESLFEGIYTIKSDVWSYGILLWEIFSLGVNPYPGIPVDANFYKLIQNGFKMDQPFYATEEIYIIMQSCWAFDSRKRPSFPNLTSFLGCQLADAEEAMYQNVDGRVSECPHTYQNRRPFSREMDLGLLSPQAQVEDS
Conditions: at 1 µM.

Assay [6] addresses Vascular endothelial growth factor receptor 3 (Homo sapiens) (UniProt P35916). To be noted: at 0.1 µM.
For assay [7] the target is unchanged. To be noted: at 1 µM.
For assay [8], the target named is Macrophage colony-stimulating factor 1 receptor (Homo sapiens) (UniProt P07333). Conditions: at 0.1 µM.
Macrophage colony-stimulating factor 1 receptor (Homo sapiens), sequence (P07333 whole entry): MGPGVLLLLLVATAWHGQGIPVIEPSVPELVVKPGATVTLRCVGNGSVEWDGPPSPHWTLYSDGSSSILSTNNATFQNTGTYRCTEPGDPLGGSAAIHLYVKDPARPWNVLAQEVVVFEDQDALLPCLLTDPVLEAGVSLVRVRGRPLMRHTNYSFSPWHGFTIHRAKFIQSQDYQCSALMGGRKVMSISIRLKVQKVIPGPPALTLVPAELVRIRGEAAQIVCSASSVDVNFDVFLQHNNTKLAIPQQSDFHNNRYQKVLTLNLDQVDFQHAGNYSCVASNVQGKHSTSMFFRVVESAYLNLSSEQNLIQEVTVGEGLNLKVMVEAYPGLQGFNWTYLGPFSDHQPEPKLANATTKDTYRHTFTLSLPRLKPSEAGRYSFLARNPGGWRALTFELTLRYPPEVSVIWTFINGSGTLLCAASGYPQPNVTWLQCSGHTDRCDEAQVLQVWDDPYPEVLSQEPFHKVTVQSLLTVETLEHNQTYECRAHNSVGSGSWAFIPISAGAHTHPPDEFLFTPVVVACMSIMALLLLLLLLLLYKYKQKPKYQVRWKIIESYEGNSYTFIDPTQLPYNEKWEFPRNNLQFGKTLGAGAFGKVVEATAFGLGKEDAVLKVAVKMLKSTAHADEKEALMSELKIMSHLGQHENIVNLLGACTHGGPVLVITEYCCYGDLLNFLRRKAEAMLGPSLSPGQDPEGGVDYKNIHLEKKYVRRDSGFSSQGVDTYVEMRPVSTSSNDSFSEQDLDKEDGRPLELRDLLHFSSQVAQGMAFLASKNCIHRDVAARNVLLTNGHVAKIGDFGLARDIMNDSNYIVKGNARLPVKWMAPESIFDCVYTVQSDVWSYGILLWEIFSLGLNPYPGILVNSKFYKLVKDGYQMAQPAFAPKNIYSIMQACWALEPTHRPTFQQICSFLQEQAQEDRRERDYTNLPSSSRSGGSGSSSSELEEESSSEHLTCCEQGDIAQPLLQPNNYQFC
For assay [9] the target is unchanged. Conditions: at 1 µM.
Assay [10] has as its target Tyrosine-protein kinase Fyn (Homo sapiens) (UniProt P06241). To be noted: at 0.1 µM.
Assay [11] shares this target. To be noted: at 1 µM.
Assay [12] concerns the target Tyrosine-protein kinase HCK (Homo sapiens) (UniProt P08631). Conditions: at 0.1 µM.
Assay [13] has the same target. Conditions: at 1 µM.
Assay [14] concerns the target Insulin-like growth factor 1 receptor (Homo sapiens) (UniProt P08069). Conditions: at 0.1 µM.
For assay [15] the target is unchanged. To be noted: at 1 µM.
Assay [16] concerns the target Insulin receptor (Homo sapiens) (UniProt P06213). To be noted: at 0.1 µM.
The target is the same in assay [17]. To be noted: at 1 µM.
Assay [18] concerns the target Insulin receptor-related protein (Homo sapiens) (UniProt P14616). To be noted: at 0.1 µM.
Assay [19] shares this target. To be noted: at 1 µM.
For assay [20], the target named is T4, Tyrosine-protein kinase ITK/TSK (Homo sapiens) (UniProt Q08881).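 Further: mean percent inhibition of ITK from the GSK PKIS screen.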
T4 sequence (whole entry): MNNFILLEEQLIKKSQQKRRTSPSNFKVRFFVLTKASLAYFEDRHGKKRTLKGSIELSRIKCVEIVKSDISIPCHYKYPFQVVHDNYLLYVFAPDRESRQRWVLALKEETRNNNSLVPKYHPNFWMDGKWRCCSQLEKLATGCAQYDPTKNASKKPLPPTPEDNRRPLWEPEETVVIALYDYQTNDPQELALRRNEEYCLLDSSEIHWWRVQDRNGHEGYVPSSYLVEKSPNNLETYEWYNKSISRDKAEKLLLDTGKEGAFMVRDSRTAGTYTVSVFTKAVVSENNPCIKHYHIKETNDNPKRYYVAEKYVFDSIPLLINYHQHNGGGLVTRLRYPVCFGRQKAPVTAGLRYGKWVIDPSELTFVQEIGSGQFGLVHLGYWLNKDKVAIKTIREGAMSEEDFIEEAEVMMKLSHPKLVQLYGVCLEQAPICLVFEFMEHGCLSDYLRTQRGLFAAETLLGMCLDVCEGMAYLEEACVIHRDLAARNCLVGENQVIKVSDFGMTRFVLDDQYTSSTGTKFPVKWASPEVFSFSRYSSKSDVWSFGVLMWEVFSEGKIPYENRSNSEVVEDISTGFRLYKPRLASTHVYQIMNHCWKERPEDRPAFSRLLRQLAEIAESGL
Conditions: at 0.1 µM.

A word on the inhibition: it is the relative decrease from the control value, in per cent.

Tyrosine-protein kinase Fyn (Homo sapiens), sequence (P06241 2-537 limits assumed): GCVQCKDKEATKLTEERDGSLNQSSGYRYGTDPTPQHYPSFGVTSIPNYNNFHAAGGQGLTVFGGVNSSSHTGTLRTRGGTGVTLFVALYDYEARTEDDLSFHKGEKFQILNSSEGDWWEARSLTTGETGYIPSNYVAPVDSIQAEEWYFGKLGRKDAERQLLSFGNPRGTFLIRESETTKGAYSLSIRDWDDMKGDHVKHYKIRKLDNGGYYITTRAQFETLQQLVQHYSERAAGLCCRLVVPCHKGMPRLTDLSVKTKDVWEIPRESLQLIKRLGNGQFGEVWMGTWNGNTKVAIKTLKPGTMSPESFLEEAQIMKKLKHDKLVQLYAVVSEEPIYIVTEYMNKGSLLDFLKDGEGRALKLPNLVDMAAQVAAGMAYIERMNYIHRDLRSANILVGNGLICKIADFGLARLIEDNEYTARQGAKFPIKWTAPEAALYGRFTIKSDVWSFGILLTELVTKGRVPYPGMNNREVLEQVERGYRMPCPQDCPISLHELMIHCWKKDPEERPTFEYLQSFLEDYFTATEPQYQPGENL
Tyrosine-protein kinase HCK (Homo sapiens), sequence (P08631 2-526 limits assumed): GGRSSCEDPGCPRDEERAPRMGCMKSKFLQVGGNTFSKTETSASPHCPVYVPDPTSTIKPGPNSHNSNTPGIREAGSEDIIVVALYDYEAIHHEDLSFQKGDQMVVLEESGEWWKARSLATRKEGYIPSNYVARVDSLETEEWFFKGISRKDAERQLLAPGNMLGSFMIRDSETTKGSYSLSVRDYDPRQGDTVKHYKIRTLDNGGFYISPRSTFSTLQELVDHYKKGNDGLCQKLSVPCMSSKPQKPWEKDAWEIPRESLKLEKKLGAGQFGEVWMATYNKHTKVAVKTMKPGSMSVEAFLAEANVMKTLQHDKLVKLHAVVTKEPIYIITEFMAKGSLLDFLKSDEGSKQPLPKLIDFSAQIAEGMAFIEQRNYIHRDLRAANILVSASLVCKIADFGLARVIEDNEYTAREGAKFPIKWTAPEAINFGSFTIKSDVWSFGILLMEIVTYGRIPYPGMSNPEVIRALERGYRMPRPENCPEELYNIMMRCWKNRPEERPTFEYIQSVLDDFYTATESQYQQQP
Insulin-like growth factor 1 receptor (Homo sapiens), sequence (P08069 31-736 limits assumed): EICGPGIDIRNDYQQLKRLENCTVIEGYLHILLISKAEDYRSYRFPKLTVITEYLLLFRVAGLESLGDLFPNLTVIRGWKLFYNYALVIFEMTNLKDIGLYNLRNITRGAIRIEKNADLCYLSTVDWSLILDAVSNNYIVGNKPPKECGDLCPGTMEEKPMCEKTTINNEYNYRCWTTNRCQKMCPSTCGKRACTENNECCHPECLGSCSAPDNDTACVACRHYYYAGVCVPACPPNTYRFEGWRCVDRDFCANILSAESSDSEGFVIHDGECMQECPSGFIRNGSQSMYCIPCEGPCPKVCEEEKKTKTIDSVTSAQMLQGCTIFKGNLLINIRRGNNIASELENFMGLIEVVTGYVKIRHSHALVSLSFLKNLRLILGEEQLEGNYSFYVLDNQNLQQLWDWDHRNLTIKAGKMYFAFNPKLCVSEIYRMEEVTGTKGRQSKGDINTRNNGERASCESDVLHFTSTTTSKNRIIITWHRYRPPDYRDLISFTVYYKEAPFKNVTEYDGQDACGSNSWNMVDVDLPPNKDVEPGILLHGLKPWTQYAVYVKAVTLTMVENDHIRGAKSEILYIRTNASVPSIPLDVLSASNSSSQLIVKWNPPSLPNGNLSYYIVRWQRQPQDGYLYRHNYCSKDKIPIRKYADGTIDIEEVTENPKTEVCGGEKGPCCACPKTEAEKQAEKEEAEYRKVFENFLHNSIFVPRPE
Insulin-like growth factor 1 receptor (Homo sapiens), sequence (P08069 741-1367 limits assumed): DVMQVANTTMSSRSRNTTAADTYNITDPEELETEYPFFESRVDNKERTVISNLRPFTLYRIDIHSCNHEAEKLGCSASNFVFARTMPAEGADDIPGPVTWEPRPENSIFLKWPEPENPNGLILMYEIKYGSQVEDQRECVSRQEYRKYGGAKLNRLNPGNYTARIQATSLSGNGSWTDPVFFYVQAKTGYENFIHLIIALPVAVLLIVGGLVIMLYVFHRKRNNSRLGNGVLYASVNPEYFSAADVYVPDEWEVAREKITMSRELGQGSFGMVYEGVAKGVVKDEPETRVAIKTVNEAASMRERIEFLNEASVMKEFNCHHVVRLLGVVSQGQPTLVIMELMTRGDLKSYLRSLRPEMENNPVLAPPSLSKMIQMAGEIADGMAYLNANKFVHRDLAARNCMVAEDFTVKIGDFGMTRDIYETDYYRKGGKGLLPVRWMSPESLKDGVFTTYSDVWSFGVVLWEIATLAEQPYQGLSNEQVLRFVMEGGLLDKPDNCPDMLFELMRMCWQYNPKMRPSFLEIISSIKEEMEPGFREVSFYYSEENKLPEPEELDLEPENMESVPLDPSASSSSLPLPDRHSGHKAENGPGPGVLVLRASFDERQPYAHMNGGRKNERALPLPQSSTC
Insulin receptor-related protein (Homo sapiens), sequence (P14616 27-742 limits assumed): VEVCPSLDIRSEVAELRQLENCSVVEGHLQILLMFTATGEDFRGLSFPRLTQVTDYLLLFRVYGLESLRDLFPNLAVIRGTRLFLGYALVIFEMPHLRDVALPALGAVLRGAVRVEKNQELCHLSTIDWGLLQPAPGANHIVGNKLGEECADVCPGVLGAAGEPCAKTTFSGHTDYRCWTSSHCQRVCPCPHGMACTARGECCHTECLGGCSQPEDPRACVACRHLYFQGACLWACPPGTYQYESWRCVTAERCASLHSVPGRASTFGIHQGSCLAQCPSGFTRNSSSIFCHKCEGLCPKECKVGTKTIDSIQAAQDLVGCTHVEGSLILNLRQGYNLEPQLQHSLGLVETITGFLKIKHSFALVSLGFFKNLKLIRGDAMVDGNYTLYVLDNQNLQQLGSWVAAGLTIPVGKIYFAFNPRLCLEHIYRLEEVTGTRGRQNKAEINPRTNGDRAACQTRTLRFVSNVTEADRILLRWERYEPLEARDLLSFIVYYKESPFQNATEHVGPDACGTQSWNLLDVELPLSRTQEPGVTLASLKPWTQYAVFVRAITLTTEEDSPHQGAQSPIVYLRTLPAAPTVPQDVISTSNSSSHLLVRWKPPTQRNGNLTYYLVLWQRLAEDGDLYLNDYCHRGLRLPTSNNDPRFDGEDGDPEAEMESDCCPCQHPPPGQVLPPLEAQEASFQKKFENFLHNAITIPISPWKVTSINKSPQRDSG
Insulin receptor-related protein (Homo sapiens), sequence (P14616 747-1297 limits assumed): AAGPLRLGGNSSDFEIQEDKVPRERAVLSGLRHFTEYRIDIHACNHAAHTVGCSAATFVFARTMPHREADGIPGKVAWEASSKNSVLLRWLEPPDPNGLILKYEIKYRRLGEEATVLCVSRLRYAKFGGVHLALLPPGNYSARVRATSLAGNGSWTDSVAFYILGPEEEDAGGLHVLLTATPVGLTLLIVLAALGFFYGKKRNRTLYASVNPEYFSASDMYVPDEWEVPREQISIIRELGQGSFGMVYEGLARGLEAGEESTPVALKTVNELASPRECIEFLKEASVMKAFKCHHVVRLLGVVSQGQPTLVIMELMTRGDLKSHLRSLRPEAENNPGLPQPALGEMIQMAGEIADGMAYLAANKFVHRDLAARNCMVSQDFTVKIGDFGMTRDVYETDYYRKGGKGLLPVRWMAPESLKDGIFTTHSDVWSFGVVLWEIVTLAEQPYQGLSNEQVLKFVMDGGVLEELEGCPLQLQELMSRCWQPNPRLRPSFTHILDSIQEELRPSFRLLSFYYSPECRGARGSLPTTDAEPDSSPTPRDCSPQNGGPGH

On to `CCn1c(-c2nonc2N)nc2c(C#CCN)ncc(OCCCN)c21`, for which the inhibition in assay [1] is -9.04%; in assay [2], -5.66%; in [3] it was -6.34%; in [4], -4.74%; in [5], 7.13%; in assay [6] it was -2.4%. For the same molecule, the inhibition was 1.59% in [7]; -1.23% in assay [8]; 0.9% in assay [9]; 0.54% in assay [10]; -1.61% in [11]; 0.79% in assay [12]. Also, the inhibition in [13] was -3.58%; in [14], -5.07%; in assay [15], -6.11%; in assay [16], -5.48%; in assay [17] it was -4.01%; in assay [18], -0.39%. For the same molecule, the inhibition in assay [19] came out at 0.07%; in assay [20], 0.2%.
As for `Fc1ccc(-c2ncn(C3CCNCC3)c2-c2ccnc(Oc3ccccc3)n2)cc1`, the inhibition was 5.18% in [1]; 3.38% in [2]; 3.09% in assay [3]; 6.21% in assay [4]; -0.44% in assay [5]; -7.44% in assay [6]. Moreover, the inhibition in assay [8] was -0.76%; in assay [9], 3.02%; in [10], -2.88%; in assay [11], -3.36%; in [12] it was 2.11%; in assay [13], 1.98%. In addition, the inhibition was -4.15% in [15]; 2.42% in [16]; 3.05% in [17]; 0.57% in assay [18]; 0.22% in assay [19]; -3.91% in assay [20].
For the molecule `NS(=O)(=O)c1ccc(N/C=C2\C(=O)Nc3ccc4ncsc4c32)cc1`, the inhibition turned out to be 22.4% in assay [1]; 4.2% in assay [2]; 4.96% in assay [3]; 40.1% in assay [4]; 81.1% in assay [5]; 38.2% in assay [6]. The inhibition in [7] was determined as 93.1%; in assay [8], 29.5%; in assay [9], 58.6%; in assay [10] it was 2.85%; in assay [11] it was 9.66%; in [12] it was 9.53%. The inhibition in assay [13] was determined as 28.9%; in assay [14], 16%; in assay [15] it was 19.4%; in assay [16], 0.99%; in [17] it was 11.7%; in assay [18], 0.69%. Moreover, the inhibition in assay [19] was 4.17%; in assay [20], 1.17%.
Turning to `Cc1cc(-c2ccco2)cc(C)c1/C=C/c1cncc(-c2nn[nH]n2)c1`, the inhibition in assay [1] was 1.42%; in [2] it was 1.22%; in assay [3], 0.57%; in assay [4], 4.5%; in assay [5] it was -2.85%; in assay [6], 1.37%. The inhibition is 2.25% in assay [7]; -0.94% in assay [8]; 2.32% in [9]; 1.3% in [10]; 1.98% in assay [11]; 1.62% in [12]. Besides, the inhibition in [13] is 3.34%; in [14] it was -1.5%; in assay [15], 1.06%; in assay [16], 0.61%; in assay [17], 0.42%; in [18] it was 1.36%. Also, the inhibition in [19] is -0.21%; in [20] it was -0.49%.
